esBAF inh: blocks esBAF chromatin remodeling in mouse ES cells. 2% of 350,000 active. reporter increase, % at 12.5 µM. AID 602393. Bmi1-luciferase knock-in reporter, 24 h; 100% = twice the neutral-well signal; in the data active = activation above about 40%; inconclusive = no clear call, values can overlap the other calls;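 note: 0% = median of the plate's neutral control wells and 100% = double that signal; a rise in the Bmi1 reporter signal indicates esBAF inhibition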
C2C12 statin: protects C2C12 myotubes from simvastatin toxicity; ATP luminescence, 48 h; scaled: DMSO 0, geranylgeraniol control 100; 0.78% of 330,000 active; rescue of ATP level, % at 7.49 µM;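 active = mean ATP rescue above about 67%, or every replicate alone reaching that limit, limit read from the data, passing the limit was not always enough; inconclusive = no clear call, values can overlap the other calls; inactive = mean under the limit and some replicate under it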;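 note: myotubes were challenged with 10 µM simvastatin during compound exposure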
Rtt109 Vps75: inhibitors of Candida albicans Rtt109/Vps75 histone acetyltransferase | purified Rtt109/Vps75, ThioGlo CoA-SH fluorescence, 4 h | 0.16% of 330,000 active | inhibition, % at 34.9 µM | AID 540336;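 active = inhibition of at least 50% in every replicate; inconclusive = best replicate reaches 50% inhibition but some replicates fall short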
Target sequence (Q5AAJ8 whole entry, looked up): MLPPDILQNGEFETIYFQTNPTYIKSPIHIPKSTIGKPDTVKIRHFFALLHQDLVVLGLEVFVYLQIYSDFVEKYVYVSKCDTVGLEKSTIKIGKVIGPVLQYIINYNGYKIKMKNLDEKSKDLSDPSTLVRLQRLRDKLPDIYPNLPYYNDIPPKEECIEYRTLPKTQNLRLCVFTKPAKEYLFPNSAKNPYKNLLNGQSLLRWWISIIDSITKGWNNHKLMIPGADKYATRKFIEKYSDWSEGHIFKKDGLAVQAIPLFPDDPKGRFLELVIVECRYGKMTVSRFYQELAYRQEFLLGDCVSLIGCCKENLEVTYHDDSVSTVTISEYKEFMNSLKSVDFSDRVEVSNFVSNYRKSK
Wnt act: Wnt/beta-catenin pathway activation; AID 743398; Wnt/beta-catenin reporter cell assay, activator, plate reader; activation, % at 9.35 µM; 1.2% of 300,000 active; in the data active = activation above about 30%, passing the limit was not always enough; inconclusive = no clear call, values can overlap the other calls;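 note: 0% = neutral control wells and 100% = positive control wells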
MITF TRPM1 HTS: MITF TRPM1 promoter activation in melanoma cells; SK-MEL-5 TRPM1-promoter luciferase, 24 h; % of positive control, neutral wells = 0; activation, % at 12.5 µM; 0.75% of 300,000 active; AID 588334;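 active = mean activation of at least 80% with every replicate also reaching 80%; inconclusive = mean reaches 80% but some replicate falls short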;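 note: 0% = neutral control wells and 100% = parthenolide positive control wells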
Numbers without * were called inactive; ? = inconclusive; · = not tested or not shown; ! = not active in a repeat. Rows were chosen to be rich in hits. Some 3.1% of all compounds tested hit in one or more screens of this group.

SMILES	esBAF inh	C2C12 statin	Rtt109 Vps75	Wnt act	MITF TRPM1 HTS
COc1cc(OC)cc(C(=O)O/N=C(\N)c2cccc(C)c2)c1	28.7	-1.6	0.7	5.3	52.1
CC(=O)c1ccccc1OC(=O)c1ccc([N+](=O)[O-])o1	1.0	-7.7	57.7*	0.3	-16.8
CC(C)Oc1cccc(C(=O)NC2=NCCS2)c1	·	·	-4.4	-1.6	31.5
Cc1cc(C)c2c(N)c(C(=O)Nc3ccc([N+](=O)[O-])cc3)sc2n1	?	-14.3	-9.7	16.4	101.3*
CO[C@@H]1CN(C)C(=O)c2ccc(NC(=O)Nc3ccccc3Cl)cc2OC[C@@H](C)N(Cc2ccccc2C(=O)O)C[C@H]1C	-7.1	-6.8	·	·	·
Cc1ccc(-c2oc3ccccc3c(=O)c2O)cc1	47.6*	1.3	-2.0	23.2	34.9
O=C(Nc1cccc(C(F)(F)F)c1)C1CCN(S(=O)(=O)c2cnc[nH]2)CC1	-6.7	106.9*	-9.8	-14.3	-2.7
CC(=O)/C=C\c1ccccc1OC(=O)c1cc2ccccc2oc1=O	11.9	16.1	0.7	-1.4	-8.6
C[C@H](CO)N1C[C@H](C)[C@@H](CN(C)S(=O)(=O)c2cn(C)cn2)Oc2c(NC(=O)Nc3ccc4c(c3)OCO4)cccc2C1=O	50.4*!	13.0	5.0	2.1	6.4
Nc1c(C(=O)N2CCCC2)sc2nc(-c3ccccc3)ccc12	69.0*	-20.7	-4.8	49.1*	103.1*
C[C@@H]1CN([C@H](C)CO)C(=O)Cc2cc(NC(=O)c3ccncc3)ccc2O[C@H]1CN(C)Cc1ccc(C(=O)O)cc1	5.9	-8.8	·	·	·
COc1ccc(CN(C)C[C@@H]2Oc3c(NC(=O)c4cnccn4)cccc3C(=O)N([C@H](C)CO)C[C@H]2C)cc1	0.5	11.2	·	·	·
Cc1cc(C)n2nc(-c3ccc(Br)cc3)cc2n1	34.8	-26.0	-0.3	45.1*	·
Cc1ccc(OCc2cc(C(=O)N3CCN(C)C[C@@H]3c3ccccc3)no2)cc1C	·	·	-2.5	-0.5	113.0*
COc1ccc(CNC(=O)C[C@H]2CC[C@H](NC(=O)c3ccc4c(c3)OCO4)[C@H](CO)O2)cc1	-2.9	1.3	·	·	·
Cn1cnc(S(=O)(=O)N2C[C@H](O)COC[C@H]3O[C@H](CC(=O)NCc4ccc(F)cc4)CC[C@@H]32)c1	-2.6	-7.4	·	·	·
C[C@H](CO)N1C[C@H](C)[C@H](CN(C)C(=O)Nc2ccccc2)Oc2ncc(C#Cc3ccc(C(F)(F)F)cc3)cc2C1=O	-5.4	27.2	·	·	·
Cc1cc(C(=O)COC(=O)c2ccc(Br)o2)c(C)n1Cc1ccco1	·	·	·	60.1*	·
COC(=O)C[C@H]1C[C@@H]2c3cc(NC(=O)Nc4ccc(OC)cc4)ccc3O[C@@H]2[C@@H](CO)O1	1.6	-7.1	·	·	·
COc1ccc(-c2cnc3c(c2)C(=O)N([C@H](C)CO)C[C@H](C)[C@@H](CN(C)C)O3)cc1	-4.5	5.2	·	·	·
CCNC(=O)[C@H]1[C@H](CO)[C@H]2Cn3c(ccc(C4=CCCCC4)c3=O)[C@H]2N1Cc1ccccc1F	-2.8	15.3	·	·	·
O=C(c1ccccc1)c1nnc(-c2ccccc2F)o1	30.4	-1.7	-8.8	60.5*	·
Clc1c(-c2ccccc2)nc2ccccn12	?	6.4	12.8	4.5	·
C[C@@H]1CN([C@@H](C)CO)C(=O)c2cccc(NS(=O)(=O)c3cn(C)cn3)c2O[C@@H]1CN(C)CC1CC1	-2.9	6.9	·	·	·
CC(C)(C)c1ccc(NC(=O)Nc2ccc(OCC(=O)N3CCOCC3)cc2)cc1	·	·	-5.4	11.2	90.0*
SMILES	esBAF inh	C2C12 statin	Rtt109 Vps75	Wnt act	MITF TRPM1 HTS
CC1(C)Cc2c(C#N)c(N3CCN(C(=O)c4ccco4)CC3)nc(-c3ccco3)c2CS1	5.7	121.4*	-1.5	-3.8	2.7
COc1ccc(-c2cn(Cc3ccc(C)cc3)nn2)cc1	79.0*	3.3	-14.1	29.1	85.7*
O=C(CSc1nc2ccccc2c(=O)n1CC1CCCO1)Nc1ccccc1Cl (stereo not given)	-4.5	79.2*	-4.6	-2.8	-2.5
O=C(CC1Nc2ccccc2NC1=O)Nc1ccc2c(c1)OCO2 (stereo not given)	46.7*	-0.7	3.3	1.4	1.8
CCc1cnc(N2[C@H](CO)[C@@H](c3ccc(C#CCC4CCCC4)cc3)[C@@H]2C#N)s1	7.7	1.7	·	·	·
Cc1ccc(C2CCN(C(=O)Nc3ccc(F)cc3)C2)cc1 (stereo not given)	63.2*	-21.4	10.6	-0.5	95.4*
CC(=O)Oc1ccccc1/C=C/c1ccc2ccccc2[n+]1C	65.3*	-1.8	-1.5	3.6	75.2
Cc1cc(C)nc(-n2nc(C)c3c(C(F)(F)F)cc(=O)[nH]c32)n1	·	·	-6.1	-6.5	-1.1
Cc1cc2oc(C(=O)Nc3nonc3C)c(C)c2cc1Cl	43.8*	-4.8	-0.6	26.3	54.1
Brc1ccc(-c2noc(COc3ccc4ccccc4c3)n2)o1	10.1	6.1	-5.2	6.1	-13.3
C[C@@H]1CCCCO[C@H](CN(C)S(=O)(=O)c2ccc(F)cc2)[C@H](C)CN([C@H](C)CO)C(=O)c2cc(NC(=O)C3CCCCC3)ccc2O1	-9.1	·	·	·	·
CO[C@H]1CN(C)C(=O)c2cc(NS(=O)(=O)CC(F)(F)F)ccc2OC[C@H](C)N(Cc2cccnc2)C[C@@H]1C	5.4	-1.9	·	·	·
Nc1nnc(COc2ccc(Br)cc2Br)s1	69.1*	9.8	-5.7	10.6	69.7
O=C(CSc1ccccn1)Nc1ccc2c(c1)OCO2	·	·	·	28.2	·
COc1ccc(NC(=O)c2cc3n(n2)C(C(F)(F)F)CC(c2ccc(OC)cc2)N3)cc1 (stereo not given)	-3.6	-28.3	-0.7	·	-4.6
O=C(/C=C\c1ccccc1)Nc1nccs1	·	·	-15.8	39.4*	34.5
COc1cccc(NC(=O)N[C@@H]2CC[C@@H](CC(=O)N3CCN(C)CC3)O[C@@H]2CO)c1	-2.1	-3.1	·	·	·
CCOc1ccc(/C=C/C(=O)c2ccccc2)cc1OC	·	·	-5.4	76.2*	44.1
CO[C@H]1CN(C)C(=O)c2ccc(NS(C)(=O)=O)cc2OC[C@H](C)NC[C@H]1C	-1.4	-9.3	·	·	·
COC(=O)C[C@@H]1CC[C@H]2[C@H](COc3ccc(NC(=O)c4cc(C)on4)cc3C(=O)N2C)O1	8.7	-44.9	·	·	·
COc1ccc(C(=O)NCCOc2ccccc2Cl)c(OC)c1OC	67.6*	5.2	-6.6	?	88.9*
O=C(Nc1ccc(Cl)cc1)c1ccc(OCC2CCCO2)cc1 (stereo not given)	·	·	-5.5	10.4	23.8
COc1cc(OC)cc(-n2nc(C(=O)NCCCN3CCOCC3)c3ccccc3c2=O)c1	-1.8	·	-0.7	-1.3	·
C[C@@H]1CN([C@@H](C)CO)C(=O)c2cc(NC(=O)Nc3ccc(F)cc3)ccc2O[C@@H]1CN(C)Cc1ccncc1	-5.5	-29.6	·	·	·
CCOc1ccc(/C=N/NC(=O)c2ccoc2C)cc1OC	48.5*	-26.2	-2.5	19.6	35.4
CN1CCN(C(=O)c2cc(COc3ccccc3)on2)[C@@H](c2ccccc2)C1	63.8*	-3.8	0.2	42.4*	91.0*
